Entries with a potency or affinity are not part of this list. Active and inactive are the calls of the source.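 The calls were made as follows: active = potentiation or inhibition of the KCNQ1 potassium channel at some dose, with a concentration-response curve obtained; inactive = no effect at any dose, or no curve obtained.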
Target: Potassium voltage-gated channel subfamily KQT member 1 (Homo sapiens) (UniProt P51787)
Assay: KCNQ1 channel current modulation by KCNQ2 openers, dose response, selectivity assay for KCNQ2 activator project, automated patch clamp, KCNQ1-CHO cells (AID 493044)
Conditions: automated patch clamp current (IonWorks); series mostly up to 30 µM

Chain of Potassium voltage-gated channel subfamily KQT member 1 (Homo sapiens) (P51787 whole entry, looked up): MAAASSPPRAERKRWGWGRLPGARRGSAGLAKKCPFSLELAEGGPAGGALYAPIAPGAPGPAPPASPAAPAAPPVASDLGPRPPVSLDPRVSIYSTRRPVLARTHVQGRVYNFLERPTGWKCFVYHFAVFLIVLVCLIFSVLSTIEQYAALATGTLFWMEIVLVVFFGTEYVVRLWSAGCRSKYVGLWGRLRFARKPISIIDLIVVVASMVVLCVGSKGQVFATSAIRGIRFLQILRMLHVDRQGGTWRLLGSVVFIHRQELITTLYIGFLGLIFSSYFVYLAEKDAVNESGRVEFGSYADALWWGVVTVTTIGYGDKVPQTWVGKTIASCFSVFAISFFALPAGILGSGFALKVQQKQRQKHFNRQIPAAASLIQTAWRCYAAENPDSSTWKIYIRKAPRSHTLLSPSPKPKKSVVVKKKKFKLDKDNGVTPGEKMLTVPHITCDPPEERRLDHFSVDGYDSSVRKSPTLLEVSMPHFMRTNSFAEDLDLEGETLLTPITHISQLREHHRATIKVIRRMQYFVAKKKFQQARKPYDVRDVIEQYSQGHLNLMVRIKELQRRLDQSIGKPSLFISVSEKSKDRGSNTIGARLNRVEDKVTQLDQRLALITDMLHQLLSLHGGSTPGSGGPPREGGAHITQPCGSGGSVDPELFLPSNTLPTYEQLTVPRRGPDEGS

| Compound | outcome |
| --- | --- |
| CCCCC(=O)Nc1c(C)cc(C)cc1Cl | inactive |
| Cc1cccc(C)c1NC(=O)C1CC2CCC1C2 (centres undefined) | inactive |
| Cc1cc(C)c(NC(=O)CC(C)(C)C)c(Cl)c1 | inactive |
| Cc1cc(C)c(NC(=O)C2CC3CCC2C3)c(C)c1 (centres undefined) | inactive |

Reference: PubChem BioAssay AID493044 (Johns Hopkins Ion Channel Center, 2011)
